Sampled rows, rich in hits. Any-hit rate of the full collection: about 19%.
TGFb SMAD3 inh: qHTS for Inhibitors of TGF-b | HepG2 CAGA-GFP TGF-b/SMAD3 reporter, GFP fluorescence, 18 h; TGF-beta stimulated, 500 pg/mL final | Potency, µM (top dose mostly 46.1 µM), inactives show at the top dose activity, negative = inhibition, hits mostly inhibitors | 410,000 compounds, 1.2% hits; note: potency is the fitted concentration of half-maximal effect; % is set by controls: 0 for no effect and ±100 for the full control effect; nearly all actives have a fitted effect of over 65% in size
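HEPG2 CAGA-GFP cells (1000/well, DMEM with 1% FBS) were pre-incubated 2 h at 37 degrees C, given compound by pin tool, then stimulated with TGF-beta at 500 pg/mL final for 18 h before per-cell GFP fluorescence imaging.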
IL1B secr inh: qHTS for Inhibitors of Inflammasome Signaling: IL-1-beta AlphaLISA Primary Screen; 360,000 compounds, 4.7% hits; THP-1 LPS/ATP IL-1B secretion, AlphaLISA, 16 h; hits give low values; activity change, % at 57.5 µM; AID 743279, 2014; in the data active = activity change below about -50%; inconclusive = mostly about -30% to -49%; note: % is set by controls: 0 for no effect and ±100 for the full control effect
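THP-1 cells pretreated 1 hr with compounds (up to 57.5 uM final), then stimulated with LPS (250 ng/mL final) plus ATP (1.25 mM final); secreted IL-1B measured by AlphaLISA after 16 hr, decreased signal indicating inhibition.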
HepG2 viability: qHTS for Inhibitors of TGF-b: Cytotox Counterscreen. Potency, µM (highest dose often 46.1 µM), without a hit: at the highest dose activity change, negative = cytotoxicity, usual class: cytotoxic. HepG2 CAGA-GFP viability, ATP luminescence, 18 h. 410,000 compounds, 0.76% hits; note: potency is the fitted concentration of half-maximal effect
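CellTiter-Glo luminescence gave cytotoxicity after 18 hours at 37 degrees C. The cells were HepG2 CAGA-GFP in 1% FBS DMEM, stimulated with 500 pg/mL TGF-beta after compound addition. %Activity was normalised to no-cell wells (complete cell-killing) and DMSO (no toxicity), and curves were fitted and classified.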
ASM inhibitor: Inhibitors of Secretory Acid Sphingomyelinase (S-ASM): qHTS; 340,000 compounds, 0.006% hits; AID 504937, 2011; Sphingomyelin phosphodiesterase (Homo sapiens), P17405; placental ASM, HMU-PC fluorogenic substrate, 60 min; Potency, µM (highest dose often 57.5 µM), for the others: at the top dose activity change, negative = inhibition, hits mostly inhibitors; note: potency is the fitted concentration of half-maximal effect
Target sequence (P17405 47-631 limits assumed): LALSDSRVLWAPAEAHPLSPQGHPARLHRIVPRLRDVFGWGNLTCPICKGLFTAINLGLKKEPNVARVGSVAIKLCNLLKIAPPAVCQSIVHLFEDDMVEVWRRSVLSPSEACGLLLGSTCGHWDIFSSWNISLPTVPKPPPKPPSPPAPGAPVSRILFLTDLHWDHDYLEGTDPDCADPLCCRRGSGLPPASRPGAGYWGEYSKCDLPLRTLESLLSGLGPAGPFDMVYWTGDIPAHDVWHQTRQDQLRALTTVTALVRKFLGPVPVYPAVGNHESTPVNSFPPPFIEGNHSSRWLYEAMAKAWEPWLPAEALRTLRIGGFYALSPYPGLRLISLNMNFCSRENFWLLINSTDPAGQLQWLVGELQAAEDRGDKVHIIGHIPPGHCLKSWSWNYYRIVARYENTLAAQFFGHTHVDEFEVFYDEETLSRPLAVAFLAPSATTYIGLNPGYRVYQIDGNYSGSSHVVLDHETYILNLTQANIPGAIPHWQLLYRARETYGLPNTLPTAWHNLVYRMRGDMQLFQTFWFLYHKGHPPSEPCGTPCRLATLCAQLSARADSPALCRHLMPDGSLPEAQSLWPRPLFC
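Fluorescence read-out (Ex 386 nm, Em 447 nm) after stopping the reaction at pH 10. Enzyme: ASM from human placenta; substrate HMU-PC0, 9 uM final; 60 min, 37 °C. Compound preincubation 10 min, ambient temperature.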
TDP1 cell CPT: qHTS for Inhibitors of human tyrosyl-DNA phosphodiesterase 1 (TDP1): qHTS in cells in presence of CPT; 420,000 compounds, 12% hits; Potency, µM (top dose mostly 46.2 µM), without a hit: at the highest dose activity change, negative = growth inhibition, hits mostly inhibitors; chicken DT40 Tdp1-/-;hTDP1 cells + 20 nM CPT, ATP luminescence, 48 h; note: potency is the fitted concentration of half-maximal effect; % is set by controls: 0 for no effect and ±100 for the full control effect; nearly all actives have a fitted effect of over 55% in size
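Chicken DT40 Tdp1-/- cells complemented with human TDP1, 400 cells/well, exposed to compounds plus 20 nM camptothecin for at least 48 h at 37 C; viability read as ATP content by CellTiter-Glo luminescence.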
DT40 TDP1 no CPT: qHTS for Inhibitors of human tyrosyl-DNA phosphodiesterase 1 (TDP1): qHTS in cells in absence of CPT; DT40 Tdp1-/- hTDP1 cells, no CPT, ATP luminescence, 48 h; Potency, µM (titrated, usually from 46.2 µM), inactives show at the highest dose activity change, negative = growth inhibition, actives largely listed as inhibitors; 420,000 compounds, 15% hits; AID 686978, 2013; note: potency is the fitted concentration of half-maximal effect; % is set by controls: 0 for no effect and ±100 for the full control effect; nearly all actives have a fitted effect of over 55% in size
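Readout: luminescence from CellTiter-Glo after 30 min in the dark at RT. Cells: DT40 Tdp1-/- with stable hTDP1, 400/well. Exposure: compounds alone, ≥48 hr, 37 °C.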
Starred values were filed as active, the others as inactive; ? = inconclusive; / = no result given; [ ] = dose if it differs, or a comment. Unless noted, calls come from the whole dose curve; as a rule, active = well fitted curve in the direction sought with a large enough effect; inconclusive = small, poorly fitted or top-dose-only effect, or another doubt; inactive = no such curve, though single readings can be large; an effect the other way counts as inactive or inconclusive.

SMILES	TGFb SMAD3 inh	IL1B secr inh	HepG2 viability	ASM inhibitor	TDP1 cell CPT	DT40 TDP1 no CPT
O=C(CCC1CCCN(C(=O)c2ccsc2)C1)N1CCN(c2ccccn2)CC1 (configuration not stated)	2%	1	2%	3%	?	-26%
O=C1CC[C@H](OCc2ccccc2)CCN1[C@H](CSc1ccccc1)Cc1ccccc1	?	-8	-25%	-1%	-27%	?
CC(C)N(C1=N/C(=C\c2ccco2)C(=O)N1c1ccccc1)C(C)C	1%	14	-13%	57%	13µM*	?
COc1ccc(C2=C(C)C(N3CCC(C(=O)Nc4cc(C)ccc4C)CC3)=NS2(=O)=O)cc1	6%	/	9%	/	-3%	-20%
CCOc1cc(/C=N/Nc2cccc(C(=O)O)c2)ccc1OCC(=O)N1CCCCC1	-3%	11	5%	-2%	6%	0%
S=C(NCCc1ccccc1)N1CCN(C23CC4CC(CC(C4)C2)C3)CC1	-14%	-84*	-9%	3%	10µM*	8.2µM*
Cc1cc(C(=O)N(C)C2CCCCC2)no1	0%	7	-13%	1%	-1%	14%
COc1cc(OC)c(NC(=O)N2CCSc3ccccc32)cc1Cl	0%	/	-12%	/	?	?
CN(C)c1ccc(/C=N/NC(=O)c2ccc(Cl)cc2)cc1	15%	6	-17%	41%	-3%	0%
Cc1ccc(C)c(CN2C(=O)c3ccccc3S(=O)c3ccc(C(=O)NCc4ccco4)cc32)c1 (configuration not stated)	-10%	/	-37%	/	?	16µM*
O=C(NC1CCCCC1)c1cccc2c1C(=O)c1ccc(-c3ccc(OC(F)(F)F)cc3)cc1S2(=O)=O	10%	11	-2%	-5%	9.2µM*	9.2µM*
N#C/C(=C\c1ccc(Cl)cc1)C(=O)NC1CC1	-3%	?	-19%	5%	-28%	?
COCCn1c(=O)c(-c2cc(F)cc(F)c2)nc2cnc(OCc3ccccc3)nc21	/	/	/	/	27%	4%
CCSc1ccccc1C(=O)N1CCC2(CC1)CC(=O)c1ccccc1O2	-14%	-1	-17%	0%	-46%	16µM*
CCOC(=O)c1ccccc1NC(=O)c1sc2ncn(Cc3cccc(F)c3)c(=O)c2c1C	0%	/	-16%	/	?	-25%
COc1cc(-c2nc3c4ccccc4nc(=S)n3[nH]2)cc(OC)c1OC	0%	22	2%	0%	?	?
Cc1ccc(CSCC(=O)N2CCOCC2)cc1	-4%	14	13%	-2%	6.5µM*	10µM*
Nc1ccn([C@@H]2O[C@H](CNC(=O)[C@@H](Cc3cccnc3)NC=O)[C@@H](O)[C@H]2O)c(=O)n1	-6%	15	-20%	/	3%	-3%
CCOc1ccccc1NC(=O)CN(c1cc(C)cc(C)c1)S(=O)(=O)c1c(C)noc1C	-19%	2	-27%	5%	-3%	-20%
CSc1cccc(-n2nnc(-c3nsc(NC(=O)c4cccs4)n3)c2C)c1	?	/	-57%	/	?	?
COCCNC(=O)NC(=O)CSc1nc(C)c(C)c(C)n1	8%	19	-4%	-1%	3%	-1%
Cc1nn(-c2ccc(N3CCCCC3)nn2)c(C)c1CCC(=O)NCc1ccc(Cl)cc1	-20%	/	-9%	/	?	26µM*
Cc1[nH]n(C(N)=S)c(=O)c1C(c1ccccc1)C(C#N)C#N (configuration not stated)	-14%	-10	-5%	-3%	1.5µM*	1.5µM*
CCOC(=O)Cc1csc(NC(=O)c2ccc(Cl)nc2)n1	-17%	4	4%	-1%	?	23µM*
CCOC(=O)Cn1nc(/C=C/c2ccc(C(C)C)cc2)ccc1=O	?	-28	-45%	6%	15µM*	?
SMILES	TGFb SMAD3 inh	IL1B secr inh	HepG2 viability	ASM inhibitor	TDP1 cell CPT	DT40 TDP1 no CPT
Cc1cc2cc(CCNC(=O)c3ccc(C)c([N+](=O)[O-])c3)c(=O)[nH]c2cc1C	-1%	-4	0%	-29%	?	13µM*
CN(Cc1ccc(C(F)(F)F)cc1)C(=O)[C@H]1O[C@@H](n2ccc(=O)[nH]c2=O)[C@H](O)[C@@H]1O	10%	-22	13%	/	-12%	8%
CCOc1ccc(NC(=O)c2ccc3c(SCC(=O)O)c4c(nc3c2)CCC4)cc1	-1%	/	-6%	/	15%	11%
CSc1ccc(Cn2c(C)c(C(=O)NCc3ccco3)sc2=O)cc1	20%	-101*	0%	/	?	?
COc1cccc(NC(=O)CSc2nc3c([nH]c4ccccc43)c(=O)n2-c2cc(C)cc(C)c2)c1	1%	/	2%	/	1%	12%
CCC(C)n1c(OC)nc2c1c(=O)n(C)c(=O)n2C (configuration not stated)	?	12	-52%	-2%	23µM*	?
CCOc1ccc(NS(=O)(=O)c2ccc3[nH]cc(C(=O)NCCc4ccccc4)c(=O)c3c2)cc1	-10%	/	-7%	/	-11%	-13%
CCOC(=O)c1c(-c2ccc(Cl)cc2)c(C#N)c(=O)n(N)c1N	27%	31	5%	6%	?	0.52µM*
COc1ccccc1-c1nc2c3ccccc3nc(=S)n2[nH]1	-37%	0	-72%	-5%	?	-30%
COc1cc(/C=N/n2c(-c3ccc4c(c3)NC(=O)CO4)csc2=Nc2cccc(C)c2)ccc1O	?	?	-9%	44%	13µM*	?
CCOC(=O)c1cnn(-c2cccc(Cl)c2)c1C1CCN(C(=O)OC(C)(C)C)CC1	1%	/	4%	/	23µM*	?
CCOC(=O)c1sc2ccccc2c1S(=O)(=O)N1CCN(c2ccccc2)CC1	-19%	/	-6%	/	?	?
O=C(NCc1ccccc1)C(c1ccccc1F)N(C(=O)c1csnn1)C1CCCC1 (configuration not stated)	8%	-8	13%	0%	-2%	-26%
COc1cccc(-c2nc(NCCN3CCOCC3)c3ccccc3n2)c1O	-2%	0	-25%	0%	15µM*	18µM*

Screening data from PubChem BioAssay.
